Consider eight molecules from PubChem BioAssay (NCATS).

Inconclusive results are not listed. Calls of active or inactive are those of the source. Unless noted, calls come from the whole dose curve; as a rule, active = well fitted curve in the direction sought with a large enough effect; inconclusive = small, poorly fitted or top-dose-only effect, or another doubt; inactive = no such curve, though single readings can be large; an effect the other way counts as inactive or inconclusive.

A short description of test [1]: Cytometry Cell-Based qHTS for Inhibitors of the mTORC1 Signaling Pathway in MEF cells (AID 2668).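 Note: Tsc2-/- p53-/- mouse embryonic fibroblasts stably re-expressing wild-type Tsc2; percent cells positive for phospho-rpS6 Ser235/236 relative to propidium iodide stain; series mostly up to about 38 µM.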 In outline: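 Tsc2-/-, p53-/- MEFs re-expressing WT Tsc2; cpd 24 hrs, 37 degree Celsius; PFA fix, Alexa-488 p-rpS6 (Ser235/236) Ab 2 hrs RT, PI counterstain; Acumen 488nm scan; p-S6/PI ratio → % positive cells; PI count = viability.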
Background: Quantitative high-throughput screening tests each substance at several concentrations.

Test [2] in a line: Validation screen for inhibitors of Lassa infection (AID 463096; calls by dose curve).
Test [3] is described as follows: Validation screen for small molecules that induce DNA re-replication in MCF 10A normal breast cells (AID 463097). Note: nearly all actives have a fitted effect of over 60% in size. In outline:
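Image-based qHTS: normal breast cells are incubated with compound for 48 hr, stained with Hoechst, and scanned for total nuclear fluorescence. Compounds raising the fraction of nuclei with elevated DNA content count as re-replication inducers.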

In test [4] the target is Ubiquitin carboxyl-terminal hydrolase 2 (Homo sapiens) (UniProt O75604). Description: qHTS Validation Assay for Inhibitors of Ubiquitin-specific Protease USP2a Using CHOP2 as the Reporter (AID 463106). The procedure, abridged:
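Readout was coupled fluorescence (Ex 485/Em 531 nm), read 60 min after adding 25 nM final Ub-CHOP2 and 25 nM reporter substrate. Beforehand, 10 nM final USP2 core had 30 min at RT with compound in pH 8.0 buffer. Curves were fitted after normalization to NEM and flagged for artifacts using time-zero reads.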

The target in test [5] is DNA polymerase III PolC-type (Bacillus subtilis (strain 168)) (UniProt P13267). The test is described as follows: qHTS Validation Assay for the Inhibitors of DNA Replication in Gram-Positive Bacteria (AID 485295).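 Note: reconstituted holoenzyme with PolC plus beta clamp SSB and primase; PicoGreen fluorescence of double-stranded DNA made on primed circular M13 template; series mostly up to about 57 µM.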 The procedure, abridged:
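First, compound is mixed with the reconstituted replication complex and held at room temperature. Next, circular single-stranded M13Gori with nucleotides starts synthesis. Finally, PicoGreen in EDTA halts the reaction and stains double-stranded product for fluorescence reading.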

Test [6] addresses Tumor susceptibility gene 101 protein (Homo sapiens) (UniProt Q99816). The test is described as follows: qHTS Validation Assay for Iinhibitors of HIV-1 Budding by Blocking the Interaction of PTAP/TSG101 (AID 485342; calls by dose curve). The procedure, abridged: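 Binding of a FITC-tagged PTAP-motif peptide (50 nM) to the Tsg101 binding domain (10 uM) is monitored by fluorescence polarization. Compounds are pin-delivered before peptide addition, and incubation runs 20 min at room temperature.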

Test [7] in a line: qHTS Validation Assay to Find Inhibitors of Chronic Active B-Cell Receptor Signaling (AID 485345; active = well fitted curve in the direction sought with a large enough effect in the main read-out, with a control signal flat, not every such curve was filed as active). In outline: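 Read-out: ratio of filter-corrected green (IkappaBalpha fusion) to red (native) luciferase signal in doxycycline-induced TMD8 cells after 4 h at 37C. Titration spanned 46 uM–3 nM; Data were normalised to basal cells and 10 uM MG-132 wells.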
The target in test [8] is Beta-2 adrenergic receptor (Homo sapiens) (UniProt P07550). The test is described as follows: qHTS validation assay of beta-arrestin-biased ligands of beta2-adrenergic receptor (AID 485366). In outline:
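Compound series up to 46 microM applied to beta2-AR/beta-arrestin Tango cells, 18 hr, 37 degrees C, 5% CO2. Read-out: tTA-driven luciferase luminescence, converted to %Activity; concentration-response curves assigned curve classes.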

The target of test [9] is ATP-dependent 6-phosphofructokinase (Trypanosoma brucei brucei) (UniProt O15648). The test is described as follows: qHTS Validation Assay to Find Inhibitors of T. brucei phosphofructokinase (AID 485368). Note: potency is the fitted concentration of half-maximal effect. The procedure, abridged: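 qHTS format, up to 57 uM. PFK 1.25 nM; F6P 0.5 mM; ATP 0.1 mM; 5 mM MgCl2, 0.01% Tween20, 0.1% BSA; 0.1 M TEA pH 8.0; 45 min RT; ADP-Glo readout; no-enzyme control = full inhibition.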

Test [10] can be described thus: Quantitative high throughput screen for delayed death inhibitors of the malarial parasite plastid, 96 hour incubation (AID 488745). Note: nearly all actives have a fitted effect of over 70% in size. Note: potency is the fitted concentration of half-maximal effect. In outline: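 Two-generation (96 h) exposure of luciferase-reporter P. falciparum in erythrocytes, 2% hematocrit, 0.1% parasitemia final, 37 C, 5% CO2, RPMI 1640 with 0.5% Albumax. Growth inhibition scored by reduced luminescence.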
Test [11] can be described thus: Quantitative high throughput screen for delayed death inhibitors of the malarial parasite plastid, 48 hour incubation (AID 488752). Note: nearly all actives have a fitted effect of over 65% in size. Note: potency is the fitted concentration of half-maximal effect. The procedure, abridged: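 Cultures: infected erythrocytes at final 2% hematocrit and 0.1% parasitemia in Albumax-supplemented RPMI. Parasites express integrated firefly luciferase. Incubation with compound lasts 48 h before luminescent detection of remaining reporter activity.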

The target of test [12] is Thioredoxin reductase 1, cytoplasmic (Rattus norvegicus) (UniProt O89049). The test is described as follows: qHTS Assay for Substrates of Mammalian Selenoprotein Thioredoxin Reductase 1 (TrxR1) (AID 488772).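 Note: series mostly up to about 57 µM; a drop in NADPH fluorescence below the no-compound background marks a TrxR1 substrate.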 The procedure, abridged:
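In this dual-purpose format, potential substrates are identified from the first fluorescence read after selenite addition, not from the 8-minute delta. Rat enzyme is preincubated with NADPH and then with compound at ~22 deg C.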

For test [13] the target is unchanged. Description: qHTS Assay for Inhibitors of Mammalian Selenoprotein Thioredoxin Reductase 1 (TrxR1) (AID 488773).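 Note: drop in NADPH fluorescence over an 8 min run after selenite addition; series mostly up to about 57 µM; nearly all actives have a fitted effect of over 40% in size.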 The conditions noted are these: Potency: inhibition. In outline:
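Inhibition is scored from the loss of NADPH fluorescence between first and last reads of an 8-min kinetic run. Selenite (400 uM) was the substrate, added after 15 min compound preincubation at room temperature.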

Test [14] has as its target Flap endonuclease 1 (Homo sapiens) (UniProt P39748). The test is described as follows: qHTS Validation Assay for the Inhibitors of Human Flap endonuclease 1 (FEN1) (AID 488816). Note: potency is the fitted concentration of half-maximal effect. The procedure, abridged: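 qHTS format: compounds and 10 nM FEN1 incubated 15 min at room temperature before adding 50 nM substrate. Cleavage followed by reads at 0 and 15 min; normalized data fitted to a four-parameter Hill curve.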

In test [15] the target is M-phase phosphoprotein 8 (Homo sapiens) (UniProt Q99549). Description: qHTS Validation Assay for Inhibitors for MPP8 Chromodomain Interactions with Methylated Histone Tails (AID 488949). Note: nearly all actives have a fitted effect of over 55% in size. Note: potency is the fitted concentration of half-maximal effect. The procedure, abridged:
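50 nM MPP8 + 50 nM b-H3K9me3 peptide, PBS pH 7.4/0.01% Tween-20, 30 min RT; + cpd 30 min RT; + AlphaScreen donor/Ni-chelate acceptor beads 10 ug/mL final, 30 min dark; luminescence read.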

In test [16] the target is Methanococcus maripaludis chaperonin (MmCpn) (UniProt Q6LX38). The test is described as follows: High-Throughput Screening for Modulators of Cytosolic Chaperonin Activity: MmCpn Primary Screen (AID 488978).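 Note: 50 nM MmCpn enzyme hydrolysing 30 µM ATP at 37 °C.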 In outline:
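Steps: chaperonin 50 nM final; add compound, 5 min RT; start with ATP, 30 uM final; hold 10 min at 37C; add ADP Transcreener HTRF reagent, 5 min; read ex 320, em 590 and 665 nm.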

For test [17], the target named is Transient receptor potential cation channel subfamily V member 1 (Homo sapiens) (UniProt Q8NER1). Description: HTS Assay for Compounds that Act as Enhancers of the Vanilloid Receptor 1 (AID 488979). In outline: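 Calcium influx kinetics via Fluo-8 (480/520 nm) in TRPV1-expressing cells, 2000/well cultured overnight at 35.5C. Compound-alone read 3 min (agonist phase), followed by EC20 capsaicin challenge for 2 min (enhancer phase).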

Test [18] concerns the target Thyrotropin receptor (Homo sapiens) (UniProt P16473). The test is described as follows: qHTS Assay for Antagonists of the Thyroid Stimulating Hormone Receptor (AID 488980). Note: series mostly up to about 58 µM. In outline: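 Readout is cAMP by HTRF competition between cellular cAMP and cAMP-d2 for a cryptate-labelled antibody. Antagonism was assessed in TSHR-transfected HEK293 cells stimulated with 4 nM TSH (EC80, final) in the presence of RO 20-1724.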

Test [19] has as its target Chromobox protein homolog 1 (Homo sapiens) (UniProt P83916). Description: qHTS Validation Assay for Inhibitors of HP1-beta Chromodomain Interactions with Methylated Histone Tails (AID 488953).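 Note: loss of AlphaScreen luminescence from HP1-beta binding biotinylated H3K9me3 peptide; series mostly up to about 110 µM; nearly all actives have a fitted effect of over 50% in size.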 In outline:
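Compounds pinned into a preassembled complex of HP1-beta and trimethyl-K9 histone H3(1-18) biotin peptide (50 nM each; PBS pH 7.4, 0.01% Tween-20). After 30 min, bead-based AlphaScreen detection followed.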

For test [20], the target named is D(1A) dopamine receptor (Homo sapiens) (UniProt P21728). Description: HTS Assay for Allosteric Agonists of the Human D1 Dopamine Receptor: Primary Screen for Agonists (AID 488981). In outline:
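Calcium flux in an inducible, force-coupled HEK293 Trex D1 line (overnight at 30 C): agonist mode is the 180 s kinetic read after compound; potentiator mode is the following 180 s read after dopamine at EC20.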

Sequence of Chromobox protein homolog 1 (Homo sapiens) (P83916 whole entry, looked up): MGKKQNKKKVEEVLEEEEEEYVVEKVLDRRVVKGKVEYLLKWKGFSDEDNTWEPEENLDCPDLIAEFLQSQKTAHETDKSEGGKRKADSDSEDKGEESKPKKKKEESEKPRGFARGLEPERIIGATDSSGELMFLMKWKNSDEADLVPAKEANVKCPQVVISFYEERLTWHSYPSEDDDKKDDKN
Sequence of ATP-dependent 6-phosphofructokinase (Trypanosoma brucei brucei) (O15648 whole entry, looked up): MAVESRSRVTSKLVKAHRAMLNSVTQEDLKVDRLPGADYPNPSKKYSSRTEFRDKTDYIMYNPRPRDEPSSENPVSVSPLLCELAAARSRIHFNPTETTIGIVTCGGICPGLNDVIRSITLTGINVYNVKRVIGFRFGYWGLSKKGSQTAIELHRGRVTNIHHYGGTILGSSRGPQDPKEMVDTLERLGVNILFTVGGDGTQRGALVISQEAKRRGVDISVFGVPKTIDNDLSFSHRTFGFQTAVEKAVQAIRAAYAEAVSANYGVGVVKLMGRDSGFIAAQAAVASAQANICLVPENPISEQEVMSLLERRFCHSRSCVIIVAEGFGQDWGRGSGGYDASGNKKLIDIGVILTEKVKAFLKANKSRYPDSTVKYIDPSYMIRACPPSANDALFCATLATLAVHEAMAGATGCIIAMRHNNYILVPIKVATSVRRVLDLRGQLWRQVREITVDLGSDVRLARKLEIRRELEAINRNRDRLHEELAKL
Sequence of DNA polymerase III PolC-type (Bacillus subtilis (strain 168)) (P13267 whole entry, looked up): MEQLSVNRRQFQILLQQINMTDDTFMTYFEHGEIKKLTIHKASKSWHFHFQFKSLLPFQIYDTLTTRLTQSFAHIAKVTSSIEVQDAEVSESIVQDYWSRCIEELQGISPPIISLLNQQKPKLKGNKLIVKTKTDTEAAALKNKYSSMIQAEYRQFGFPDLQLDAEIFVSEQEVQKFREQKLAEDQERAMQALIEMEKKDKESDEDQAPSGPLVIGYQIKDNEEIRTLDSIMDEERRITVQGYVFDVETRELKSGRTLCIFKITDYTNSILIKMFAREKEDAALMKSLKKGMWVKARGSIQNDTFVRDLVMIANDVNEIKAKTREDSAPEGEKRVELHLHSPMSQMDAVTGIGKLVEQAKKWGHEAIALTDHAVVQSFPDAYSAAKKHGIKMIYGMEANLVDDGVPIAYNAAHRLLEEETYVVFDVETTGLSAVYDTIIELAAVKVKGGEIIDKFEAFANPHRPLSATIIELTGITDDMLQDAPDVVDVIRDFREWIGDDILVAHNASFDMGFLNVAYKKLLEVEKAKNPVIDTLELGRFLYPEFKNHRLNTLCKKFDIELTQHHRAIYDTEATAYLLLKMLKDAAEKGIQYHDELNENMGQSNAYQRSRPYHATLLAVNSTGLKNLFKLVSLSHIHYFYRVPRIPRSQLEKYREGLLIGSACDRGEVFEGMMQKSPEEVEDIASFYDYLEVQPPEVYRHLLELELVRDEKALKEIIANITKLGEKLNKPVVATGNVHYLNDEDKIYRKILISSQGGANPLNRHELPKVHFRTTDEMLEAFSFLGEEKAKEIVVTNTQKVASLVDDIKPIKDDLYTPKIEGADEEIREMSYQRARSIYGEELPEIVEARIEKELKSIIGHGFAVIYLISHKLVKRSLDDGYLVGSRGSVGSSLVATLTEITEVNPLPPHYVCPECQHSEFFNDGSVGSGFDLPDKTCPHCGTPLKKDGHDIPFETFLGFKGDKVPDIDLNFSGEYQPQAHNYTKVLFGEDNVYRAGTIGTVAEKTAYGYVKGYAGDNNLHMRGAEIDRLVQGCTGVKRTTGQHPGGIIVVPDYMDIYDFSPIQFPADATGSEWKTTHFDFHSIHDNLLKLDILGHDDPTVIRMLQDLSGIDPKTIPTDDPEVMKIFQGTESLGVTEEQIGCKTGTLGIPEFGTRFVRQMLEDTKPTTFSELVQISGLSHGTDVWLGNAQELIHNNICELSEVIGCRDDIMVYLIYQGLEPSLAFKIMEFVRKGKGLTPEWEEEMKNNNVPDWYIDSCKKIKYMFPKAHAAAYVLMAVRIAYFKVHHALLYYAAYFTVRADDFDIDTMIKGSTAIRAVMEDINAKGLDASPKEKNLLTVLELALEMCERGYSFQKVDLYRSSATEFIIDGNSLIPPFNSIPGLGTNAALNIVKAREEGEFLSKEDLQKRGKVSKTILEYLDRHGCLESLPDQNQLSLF
Sequence of Thioredoxin reductase 1, cytoplasmic (Rattus norvegicus) (O89049 whole entry, looked up): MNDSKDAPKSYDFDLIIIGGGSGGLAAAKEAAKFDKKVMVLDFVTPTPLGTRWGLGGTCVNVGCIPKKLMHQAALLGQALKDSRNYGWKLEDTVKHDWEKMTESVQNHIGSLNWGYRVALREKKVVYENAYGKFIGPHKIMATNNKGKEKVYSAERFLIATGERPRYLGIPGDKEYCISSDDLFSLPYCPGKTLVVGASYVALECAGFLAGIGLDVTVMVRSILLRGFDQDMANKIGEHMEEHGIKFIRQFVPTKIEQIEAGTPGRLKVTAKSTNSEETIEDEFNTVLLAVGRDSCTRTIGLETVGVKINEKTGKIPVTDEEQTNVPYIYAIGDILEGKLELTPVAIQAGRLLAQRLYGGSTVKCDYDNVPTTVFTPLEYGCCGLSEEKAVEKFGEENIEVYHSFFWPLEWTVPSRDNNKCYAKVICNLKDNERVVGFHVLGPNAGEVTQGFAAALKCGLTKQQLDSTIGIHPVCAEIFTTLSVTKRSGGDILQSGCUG
Sequence of Flap endonuclease 1 (Homo sapiens) (P39748 whole entry, looked up): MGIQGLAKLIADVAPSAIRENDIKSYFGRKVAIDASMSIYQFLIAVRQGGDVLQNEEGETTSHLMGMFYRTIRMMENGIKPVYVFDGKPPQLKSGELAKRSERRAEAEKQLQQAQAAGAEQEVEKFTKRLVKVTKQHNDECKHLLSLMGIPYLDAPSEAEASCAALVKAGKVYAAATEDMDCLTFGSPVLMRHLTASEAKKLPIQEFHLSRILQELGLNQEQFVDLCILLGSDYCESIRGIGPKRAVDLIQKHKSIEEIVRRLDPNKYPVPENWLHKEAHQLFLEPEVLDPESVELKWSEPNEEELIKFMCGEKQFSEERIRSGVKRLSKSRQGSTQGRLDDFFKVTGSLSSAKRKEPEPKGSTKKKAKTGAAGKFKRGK
Sequence of Transient receptor potential cation channel subfamily V member 1 (Homo sapiens) (Q8NER1 whole entry, looked up): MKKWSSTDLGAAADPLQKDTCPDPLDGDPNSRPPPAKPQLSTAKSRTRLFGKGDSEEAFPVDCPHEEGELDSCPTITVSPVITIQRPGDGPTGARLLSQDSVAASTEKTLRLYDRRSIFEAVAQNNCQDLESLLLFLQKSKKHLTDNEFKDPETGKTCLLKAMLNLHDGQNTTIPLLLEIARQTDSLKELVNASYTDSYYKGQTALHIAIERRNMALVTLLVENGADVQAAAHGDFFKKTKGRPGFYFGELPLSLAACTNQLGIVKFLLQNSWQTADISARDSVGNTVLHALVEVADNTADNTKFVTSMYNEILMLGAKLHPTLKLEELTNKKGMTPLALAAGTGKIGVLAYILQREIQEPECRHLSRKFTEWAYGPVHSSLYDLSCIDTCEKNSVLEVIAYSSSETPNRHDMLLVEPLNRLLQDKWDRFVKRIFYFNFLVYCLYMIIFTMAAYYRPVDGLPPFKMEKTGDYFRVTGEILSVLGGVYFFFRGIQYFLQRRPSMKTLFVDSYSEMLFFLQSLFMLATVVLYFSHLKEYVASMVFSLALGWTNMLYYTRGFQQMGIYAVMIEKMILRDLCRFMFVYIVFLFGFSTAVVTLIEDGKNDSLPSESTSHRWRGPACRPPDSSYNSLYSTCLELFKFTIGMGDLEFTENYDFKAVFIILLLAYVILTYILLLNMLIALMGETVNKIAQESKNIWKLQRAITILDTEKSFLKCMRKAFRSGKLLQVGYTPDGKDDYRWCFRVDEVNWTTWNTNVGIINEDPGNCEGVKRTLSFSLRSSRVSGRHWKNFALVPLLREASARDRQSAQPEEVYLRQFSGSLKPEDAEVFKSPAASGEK
Sequence of Beta-2 adrenergic receptor (Homo sapiens) (P07550 whole entry, looked up): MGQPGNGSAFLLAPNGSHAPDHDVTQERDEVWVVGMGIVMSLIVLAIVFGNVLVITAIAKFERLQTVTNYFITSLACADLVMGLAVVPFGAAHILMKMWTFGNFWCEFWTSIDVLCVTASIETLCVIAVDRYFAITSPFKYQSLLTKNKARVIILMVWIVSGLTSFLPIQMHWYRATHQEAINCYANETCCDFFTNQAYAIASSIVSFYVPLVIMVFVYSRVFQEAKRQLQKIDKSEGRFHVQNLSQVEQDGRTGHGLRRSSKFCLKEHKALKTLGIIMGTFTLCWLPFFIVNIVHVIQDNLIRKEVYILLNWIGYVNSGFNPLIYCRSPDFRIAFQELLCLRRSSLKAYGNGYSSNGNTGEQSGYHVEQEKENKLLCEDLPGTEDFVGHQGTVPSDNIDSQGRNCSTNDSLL
Sequence of Ubiquitin carboxyl-terminal hydrolase 2 (Homo sapiens) (O75604 whole entry, looked up): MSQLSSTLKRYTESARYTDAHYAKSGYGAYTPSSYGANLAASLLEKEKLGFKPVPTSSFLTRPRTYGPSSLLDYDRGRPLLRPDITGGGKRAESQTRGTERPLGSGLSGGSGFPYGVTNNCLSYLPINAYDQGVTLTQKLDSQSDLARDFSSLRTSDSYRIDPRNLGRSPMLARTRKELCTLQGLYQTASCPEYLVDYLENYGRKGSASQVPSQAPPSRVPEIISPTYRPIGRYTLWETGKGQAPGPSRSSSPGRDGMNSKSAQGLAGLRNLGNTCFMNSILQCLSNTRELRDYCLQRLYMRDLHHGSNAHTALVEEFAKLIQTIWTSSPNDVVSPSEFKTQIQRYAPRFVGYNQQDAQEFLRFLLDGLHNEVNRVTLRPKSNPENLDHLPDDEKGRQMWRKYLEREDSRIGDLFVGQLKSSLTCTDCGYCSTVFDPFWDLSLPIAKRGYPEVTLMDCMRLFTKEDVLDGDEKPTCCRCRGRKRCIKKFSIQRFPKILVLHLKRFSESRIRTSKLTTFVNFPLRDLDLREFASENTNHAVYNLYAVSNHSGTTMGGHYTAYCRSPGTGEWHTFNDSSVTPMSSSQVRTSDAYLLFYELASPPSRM

As to `CCCN(CCC)[C@H]1CCc2c(F)ccc(O)c2C1`, the Potency entry in [1], in test [2], in test [3], in test [4], in [5] and in test [7] was “inactive” in each case. The Potency entry in test [9], in [13], in test [14] and in [15] was “inactive” in each case. In addition, the result in test [6], in test [8], in [12], in [16], in test [17] and in test [18] was inactive. Also, the Potency in [10] and in test [11] was 2.94 µM (active) each time.
With `NCC(O)c1cc(O)c(O)cc1F` (centres undefined), the Potency entry in [1], in test [2], in test [3], in test [4], in [5] and in [7] was “inactive” each time. The Potency result in [10] and in test [11] was “inactive” in each case. Besides, the result in test [6], in [8], in test [12], in test [16], in [17] and in test [18] was inactive. In addition, the Potency in test [9] was 4.78 µM (active); in test [14], 2.67 µM (active); in test [15], 18.9 µM (active).
On to `CO[C@H]1CC=C2CCN3CCC4=C(CC(=O)OC4)[C@]23C1`, for which the Potency result in test [1], in test [2], in test [3], in test [4], in test [5] and in [7] was “inactive” each time. The Potency entry in [9], in test [10], in [13], in test [15], in test [19] and in test [20] was “inactive” throughout. The molecule was classed as inactive in test [6], in test [8], in test [12], in test [16] and in [17].
On to `NCCCP(=O)(O)O`, for which the Potency entry in test [1], in [2], in test [3], in test [4], in [5] and in test [7] was “inactive” throughout. Also, the Potency entry in [9], in test [10], in test [11], in test [13], in test [14] and in test [15] was “inactive” each time. Moreover, the outcome in test [6], in test [8], in test [12], in test [16], in test [17] and in test [18] was inactive.
Consider `C[N+](C)(C)CC#CCN1CCCC1=O`, for which the Potency result in [1], in test [2], in test [3], in test [4], in [5] and in [7] was “inactive” throughout. For the same molecule, the Potency entry in test [9], in [10], in [11], in test [13], in test [14] and in test [15] was “inactive” each time. In addition, the molecule was called inactive in test [6], in test [8], in [12], in test [16], in [17] and in test [18].
With `N[C@@H](CCl)C(=O)O`, the Potency entry in [1], in test [2], in test [3], in test [4], in test [5] and in test [7] was “inactive” each time. Besides, the Potency result in test [9], in test [10], in test [11], in test [13], in test [14] and in [15] was “inactive” each time. For the same molecule, the molecule was called inactive in test [6], in [8], in test [12], in [16], in [17] and in test [18].
As to `C[Se]C[C@H](N)C(=O)O`, the Potency entry in test [1], in test [2], in [3], in [4], in test [5] and in test [7] was “inactive” each time. Further, the Potency entry in [9], in test [10], in [11], in test [13], in test [14] and in test [15] was “inactive” throughout. Further, the Potency result in [19] is “inactive”. Further, the molecule was called inactive in [6], in test [8], in [12], in test [16], in test [17] and in test [18].
With `CN(C(=O)Cc1ccc(Cl)c(Cl)c1)C(CN1CCCC1)c1cccc(OCC(=O)O)c1` (centres undefined), the Potency entry in test [1], in test [2], in test [3], in [4], in [5] and in test [7] was “inactive” in each case. Also, the Potency entry in [9], in [10], in test [11], in [13], in test [14] and in test [15] was “inactive” each time. The Potency entry in test [19] was “inactive”. In addition, the molecule was classed as inactive in test [6], in [8], in [12], in test [16], in test [17] and in [18].
